Records with an inconclusive call do not appear. Activity calls are given as the source filed them. The call rests on the fitted dose curve; in most records, active means well fitted inhibition curve with a large enough effect; inconclusive means small, poorly fitted or top-dose-only effect, or effect the other way; inactive means no such curve, though single readings can be large or run the other way.
Test: High Content Assay for Compounds that inhibit the Assembly of the Perinucleolar Compartment: DNA Intercalation/PicoGreen Displacement Assay
Source text: High Content Assay for Compounds that inhibit the Assembly of the Perinucleolar Compartment
NIH Chemical Genomics Center [NCGC]
NIH Molecular Libraries Probe Centers Network [MLPCN]
Assay Submitter (PI): Sui Huang, Northwestern University, Feinberg School of Medicine, Cell and Molecular Biology, Chicago, Illinois.
The perinucleolar compartment (PNC) is a non-membrane-bound nuclear subdomain that is associated with but structurally distinct from the nucleolus. The PNC is a heritable trait, in which the number of PNCs per cell in daughter cells often mimics that of their mother cells. The PNC is heterogeneous in shape, is stable through interphase, disassembles during mitosis, and reassembles in early G1. […]
Therefore, we conducted a DNA intercalation/displacement assay on the lead candidates in order to exclude compounds with this mechanism of action. […] Compounds which displace the dye will decrease fluorescence intensity and were considered DNA intercalators/displacers. In order to rule out potential fluorescence artifacts, a measurement of compound plus DNA only was also calculated. […]
4. A baseline signal was measured using an Envision PMT based plate reader using a 488 nm excitation filter and a 520 nm emission filter. […]
6. Plates were incubated at 37 C for 10 minutes prior to being read on the envision plate reader. […]

Structure (SMILES)	outcome
Cc1c2ccncc2c(C)c2c1[nH]c1ccccc12	inactive
CCC(=NCc1cc(OC)cc(OC)c1)c1c(O)n(C)c(=O)n(C)c1=O	inactive

— PubChem BioAssay AID2734 (National Center for Advancing Translational Sciences (NCATS), 2010)
